Assay outcomes (PubChem)
DRD3 antagonist: D3 dopamine receptor (human) antagonism | P35462 | D3R cells, DiscoveRx beta-arrestin luminescence, antagonist mode; hits give low values | max response, negative = inhibition, % | 360,000 tested, 2.5% active | AID 652054; in the data active = max response below about -50%; inconclusive = no clear call, values can overlap the other calls; note: % is set by controls: 0 for no effect and ±100 for the full control effect
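Cells plated overnight at 1500 cells/well, then exposed to library compounds with dopamine controls for 90 minutes at 37 degrees C. DiscoveRx reagent added for 30–60 minutes at room temperature; luminescence read, quantitative HTS format.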
D1 agonist: activates the human D1 dopamine receptor | activation, % at 2 µM | HEK293 T-REx D1 cells, calcium flux, agonist mode | 360,000 tested, 1% active | P21728; in the data active = activation above about 30%; note: 0% is about no effect
Target sequence (P21728 whole entry, looked up): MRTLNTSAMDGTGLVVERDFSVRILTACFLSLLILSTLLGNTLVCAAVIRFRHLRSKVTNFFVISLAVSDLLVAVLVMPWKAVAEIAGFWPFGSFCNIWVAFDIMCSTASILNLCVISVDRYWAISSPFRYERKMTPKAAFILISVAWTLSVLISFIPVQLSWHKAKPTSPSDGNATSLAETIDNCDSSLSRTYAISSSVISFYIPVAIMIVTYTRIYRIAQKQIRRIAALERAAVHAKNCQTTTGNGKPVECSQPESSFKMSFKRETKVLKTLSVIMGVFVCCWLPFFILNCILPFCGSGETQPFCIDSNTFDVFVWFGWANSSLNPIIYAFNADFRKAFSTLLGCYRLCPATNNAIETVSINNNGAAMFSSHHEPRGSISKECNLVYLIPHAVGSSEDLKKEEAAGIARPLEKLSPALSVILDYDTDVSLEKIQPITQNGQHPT
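Tetracycline-induced HEK293 TREx D1 cells, force-coupled to calcium signalling, were dye-loaded with a no-wash calcium kit. Compound was pin-added after a 10 s baseline. Fluorescence was read kinetically at 1 cycle/s for 180 s, with calcium rises flagged as agonism.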
D1 PAM: human D1 dopamine receptor positive modulation; P21728; HEK293 TREx D1 cells, calcium flux, dopamine EC20 potentiation; potentiation, % at 10 µM; 360,000 tested, 0.036% active; AID 504651; in the data active = potentiation above about 30%; note: 0% is about no effect
D1 antag: antagonists of human D1 dopamine receptor | HEK293 TREx D1 cells, calcium flux, dopamine EC80; hits give low values | 360,000 tested, 3.2% active | activity change, negative = inhibition, % at 10 µM | AID 504652 | P21728; in the data active = activity change below about -30%; note: % is set by controls: 0 for no effect and ±100 for the full control effect
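Cells carrying a force-coupled, tetracycline-inducible human D1 receptor report calcium flux. Each well gets a 10 s baseline, compound with 180 s monitoring, then an EC80 dopamine stimulus with a second 180 s kinetic read.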
DRD3 agonist: agonists of human D3 dopamine receptor; D3R DiscoveRx beta-arrestin cells, luminescence, 90 min; max activation, %; 410,000 tested, 0.58% active; AID 652048; in the data active = max activation above about 30%; note: 0% is about no effect
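Agonist mode: compounds and dopamine controls were applied to plated cells for 90 min at 37 degrees C after an overnight attachment at 1500 cells/well. Luminescent read-out followed 30 - 60 minutes at room temperature with DiscoveRx detection reagent.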
The depositor's hits bear a star; ? = inconclusive; . = no result given. An excerpt weighted towards active compounds, which were near 6% of everything screened.

SMILES	DRD3 antagonist	D1 agonist	D1 PAM	D1 antag	DRD3 agonist
COc1cc(OC)cc(C(=O)Nc2ccc(CN3CCCCC3)cc2)c1	-13	1	-4	-7	-9
Cc1ccc(S(=O)(=O)N(C)Cc2ccc(C(=O)N/N=C/c3ccc(OC(F)F)cc3OC(F)F)cc2)cc1	6	4	-4	-13	0
COc1cccc(NC(=O)Nc2cc(Cl)ccc2C)c1	-9	9	-9	-34*	-10
O=C(Nc1nccs1)[C@@H]1CCCN1C(=O)c1cccs1	-2	1	2	-2	0
COc1ccc(S(=O)(=O)Nc2ccc(N3CCOCC3)cc2)cc1	-6	3	-2	-1	-9
CCN1CCN(c2ccc(S(=O)(=O)N3CCOCC3)cc2NC(=O)c2ccccc2SC)CC1	1	4	-5	4	4
CC(=O)c1cccc(NS(=O)(=O)c2cc(-c3onc(C)c3C)ccc2C)c1	.	2	-3	-6	5
Cc1cccc(CN2C(=O)N/C(=C/c3cc(C)n(-c4ccccn4)c3C)C2=O)c1	?	3	2	-3	0
O=C(Nc1ccc2oc(-c3cccnc3)nc2c1)c1ccc(-c2ccccc2OC(F)(F)F)o1	.	1	-2	-11	5
Cc1ccsc1C(=O)N1CCC1(C)C(=O)NS(=O)(=O)c1ccccc1C(F)(F)F (stereo unspecified)	29	.	.	.	99*
Cc1ccc(NC(=O)Cn2c(=O)n(CCCCC(=O)NCc3ccccc3Cl)c(=O)c3ccccc32)cc1	.	0	0	4	4
O=C(OCCN1C(=O)c2cccc3c(N4CCOCC4)ccc(c23)C1=O)c1cccc(Cl)c1	47	83*	-3	24	4
Cc1[nH]c(C)c(S(=O)(=O)Nc2ccccc2Cl)c1C(=O)N1CCCC1	-6	4	-3	19	2
Cc1ccc(C)c(N2CCN(C(=O)c3ccc4[nH]c(C)c(C)c4c3)CC2)c1	.	0	-4	-33*	4
Cc1cc(C)c2sc(N(Cc3cccnc3)C(=O)CCOc3ccccc3)nc2c1	.	19	-1	.	-4
Cc1ccc(OCCC(=O)OCC(=O)NCCNC(=O)COC(=O)CCOc2ccc(C)cc2)cc1	-61*	.	.	.	3
[Cl][In]([Cl])[Cl]	.	.	.	.	5
COCCNC(=O)C1CCCN(C(=O)c2csc3ccccc23)CC1 (stereo unspecified)	16	.	.	.	-20
Cc1cc(-c2ccc(C)c(S(=O)(=O)Nc3cccc(CN4CCCC4)c3)c2)on1	-14	3	-11	-61*	-8
Cc1ccc(OCc2cc(C(=O)N(C)CC3CCOCC3)no2)cc1C	20	56*	-8	2	6
CCn1cc(/C=C(/C#N)S(=O)(=O)c2ccccc2)cn1	-20	12	-10	4	22
CCOc1ccccc1OCC(=O)Nc1ccc(OC)c(S(=O)(=O)N2CCCCC2)c1	1	-1	0	-11	11
CS(=O)(=O)Nc1cccc2cccnc12	-57*	0	-4	-3	-17
COc1cccc(CC2(CO)CCCN(C/C=C/c3ccccc3OC)C2)c1 (stereo unspecified)	-82*	33*	-4	19	-5
Cc1c(CCO)c(=O)[nH]n1C(=O)c1ccc(F)cc1	8	1	-9	-31*	-8
SMILES	DRD3 antagonist	D1 agonist	D1 PAM	D1 antag	DRD3 agonist
CCc1ccc(-c2nc(CS(=O)CC(=O)NCCc3ccc(C)cc3)c(C)o2)cc1 (stereo unspecified)	.	0	-9	-9	-6
NC(=O)c1ccc(NC(=O)C2CCN(S(=O)(=O)Cc3ccccc3)CC2)cc1	.	1	0	1	-4
Cc1c(C(=O)Nc2cccc(Cl)c2)sc2nc3n(c(=O)c12)N=C(c1cccc(Br)c1)CS3	.	2	-1	4	-3
CC(C)CCN1CCN(Cc2ccsc2)CC1CCO (stereo unspecified)	0	3	-4	-30	-14
COc1ccc(OCC(=O)Nc2c(C(=O)N3CCN(C)CC3)oc3ccccc23)cc1	-6	4	-18	-33*	-6
COc1cc(/C=N/Nc2nn3cnnc3c3ccccc23)ccc1O	-29	0	-6	-8	-4
Cc1cc(-c2ccc(C)c(S(=O)(=O)Nc3ccccc3C(F)(F)F)c2)on1	.	13	-6	-36*	12
CCOc1cccc(-c2c(C(=O)N/N=C/c3cccs3)nnn2-c2nonc2N)c1	-30	30*	10	51	-2
COc1ccccc1N1CCN(C(=O)c2cn(C)c3ccc(S(=O)(=O)N(C)C4CCCCC4)cc3c2=O)CC1	.	2	-1	2	0
CC(C)(C)NC(=O)C(c1cccs1)N(C(=O)C(=O)NC1CCCC1)c1ccccc1F (stereo unspecified)	-65*	3	3	17	-15
Clc1ccc(CN2CCN(c3ncccn3)CC2)c(Cl)c1	10	7	-4	-37*	8
COc1ccc(C(CNC(=O)COc2ccc(Cl)c(C)c2)N2CCCCC2)cc1 (stereo unspecified)	-95*	0	3	2	-19
COC(=O)c1cc(CNC(=O)c2ccc(O)c(Cl)c2)ccc1OC	-7	1	-3	7	1
CC(C)CN1C(=O)NC2(CCCc3ccccc32)C1=O (stereo unspecified)	4	1	11	-80*	-8
COc1ccc(-c2noc(N3CCC(C(=O)Nc4ccc(F)cc4F)CC3)n2)cc1	-12	8	-10	0	5
CCC(=O)NC1=C(NC(C)c2ccccc2)C(=O)c2ccccc2C1=O (stereo unspecified)	-16	3	5	5	1
Oc1c(Br)cc(Br)cc1C=NCc1ccc(F)cc1	-67*	11	1	-1	-32
Cc1ccc(NC(=O)N2CCc3c(sc4c3CCCC4)C2c2ccccc2)cc1F (stereo unspecified)	.	3	-1	9	5
COc1cc2c(C(=O)NCc3ccc4c(c3)OCO4)cn(C)c(=O)c2cc1OC	52	0	-4	-31*	2
N#Cc1cc2c(nc1SCc1ccccc1)CCCCC2	5	12	-2	5	0
COc1cc(/C=C2\SC(=S)N(NS(=O)(=O)c3ccccc3)C2=O)ccc1O	-5	44*	0	-3	-1
Cc1cc(C)cc(-n2c(SCC(N)=O)nc3c(oc4ccccc43)c2=O)c1	.	0	-6	-20	7
CC(C)CCN1CCN(Cc2cccc(C(F)(F)F)c2)CC1CCO (stereo unspecified)	-112*	8	-6	-19	-19
COc1ccccc1NC(=O)CSC(N)=O	-107*	1	0	13	4
Cc1cccc2cc(CN(Cc3ccco3)S(=O)(=O)c3ccc4c(c3)OCCO4)c(=O)[nH]c12	10	3	2	-51*	-26
COc1cccc(-c2nc3ccccc3s2)c1O	13	3	-2	-3	3
COc1cccc(CN(C)C(=O)c2ccc(NS(=O)(=O)c3ccc(F)cc3)cc2)c1OC	-16	9	7	6	-16
